Hits are enriched below; roughly 27% of the tested compounds scored in any of these assays.
CYP2C19 inhib: blockers of cytochrome P450 2C19 activity – biochemical, luminescence, ADME assay, primary screen. P33261. AID 778, 2007. CYP2C19 Supersomes, luciferin-H EGE luminescence, 30 min. inhibition, % at 5 µM. hit rate 21% among 96,000;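 active = CYP2C19 inhibition above a set limit at 5 µM in the primary screen, cut at about 50% in these data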
Target sequence (P33261 whole entry, looked up): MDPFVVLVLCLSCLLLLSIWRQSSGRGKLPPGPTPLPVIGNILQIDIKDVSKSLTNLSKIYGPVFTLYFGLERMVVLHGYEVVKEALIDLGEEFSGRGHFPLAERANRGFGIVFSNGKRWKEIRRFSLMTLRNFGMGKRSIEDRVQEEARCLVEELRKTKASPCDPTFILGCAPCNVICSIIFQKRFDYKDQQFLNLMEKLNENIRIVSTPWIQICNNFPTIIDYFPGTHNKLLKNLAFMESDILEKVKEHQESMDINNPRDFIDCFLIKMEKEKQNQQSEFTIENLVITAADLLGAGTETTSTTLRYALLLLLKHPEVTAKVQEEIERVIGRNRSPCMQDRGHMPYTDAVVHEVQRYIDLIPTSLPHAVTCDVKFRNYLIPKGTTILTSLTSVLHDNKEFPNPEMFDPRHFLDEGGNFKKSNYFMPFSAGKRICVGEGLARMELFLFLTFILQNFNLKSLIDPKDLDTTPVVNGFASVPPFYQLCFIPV
sEH act: soluble epoxide hydrolase activators, primary screen, biochemical, human sEH. Bifunctional epoxide hydrolase 2 (Homo sapiens), P34913. purified human sEH enzymatic activity, activator screen. activation, % at 2 µM. hit rate 0.04% among 91,000; in the data active = activation above about 37%
CYP2C9 inhib: blockers of cytochrome P450 2C9 activity – biochemical, luminescence, ADME assay, primary screen; hit rate 20% among 96,000; CYP2C9 Supersomes, luciferin-H conversion; inhibition, % at 5 µM;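 active = blocking of liver enzyme CYP2C9 beyond about 50% at 5 µM, limit read from the data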
sEH inhibitor: soluble epoxide hydrolase inhibitors, primary screen, biochemical, human sEH; Bifunctional epoxide hydrolase 2 (Homo sapiens), P34913; recombinant human sEH enzymatic activity assay; inhibition, % at 2 µM; hit rate 0.34% among 91,000; AID 707, 2007; in the data active = inhibition above about 80%
CYP2C19 activ: human CYP2C19 activators, primary screen, biochemical, luminescence; Cytochrome P450 2C19 (Homo sapiens), P33261; recombinant CYP2C19, luciferin-H EGE luminescence; active compounds read high; 0 = fully inhibited enzyme, 1 = untreated enzyme; activation factor at 5 µM; 96,000 tested, under 10 active;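 active = activation factor of at least 2 at 5 µM in the primary screen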
CYP2C9 act: human CYP2C9 activators, primary screen, biochemical, luminescence | Cytochrome P450 2C9 (Homo sapiens), P11712 | recombinant CYP2C9, luciferin-H conversion; active compounds read high; factor 1 = untreated enzyme, 0 = blocked | activation factor at 5 µM | hit rate 1.4% among 96,000 | AID 1024, 2008;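 active = activation factor of 2 or more for CYP2C9 at a 5 µM dose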
Each line names hits and unclear results; the compound was inactive in the other large screens.

COc1ccc(NC(=O)CCOc2ccccc2)c(OC)c1	CYP2C19 inhib 73.3
C=CCn1c2ccccc2c2nnc(SCN3C(=O)c4ccccc4C3=O)nc21	CYP2C19 inhib 90, CYP2C9 inhib 79
O=C(Nc1ccc(-c2nc3ccccc3[nH]2)cc1)c1ccco1	CYP2C19 inhib 66.4 (no result: sEH act, sEH inhibitor)
CC(C)Cn1cc(C(=O)NCC2CCCO2)c2c3ccccc3n(C)c2c1=O (stereo unspecified)	none
CCS(=O)(=O)NCc1ccc2[nH]c3c(c2c1)CCCC3	CYP2C9 inhib 73.8
Fc1ccc(CSc2nnc(-c3cccs3)o2)cc1	CYP2C19 inhib 77.7, CYP2C9 inhib 71.9
CN1C=CC=C/C1=C1\SC(=S)N(c2ccccc2)C1=O	none
CCN1CCCC1CNC(=O)Cn1cccc1C(=O)c1ccccc1C (stereo unspecified)	none
O=C(O)CCC(=O)Nc1ccc(OCC(=O)O)cc1	none
COC(=O)C1=C(C)N(C)C(C)=C(C(=O)OC)C1c1ccc(C(=O)OC)cc1	CYP2C19 inhib 96.7, CYP2C9 inhib 92.1
CSc1nc2c(c(=O)[nH]1)C(c1cccs1)C1=C(CCCC1=O)N2 (stereo unspecified)	none (no result: sEH act, sEH inhibitor)
COC(=O)C1=C(C)N(Cc2ccc(OC)cc2)C(=O)C1	CYP2C19 inhib 97 (no result: sEH act, sEH inhibitor)
CC(C)NC(=O)c1ccccc1NC(=O)c1ccccc1N(C)S(C)(=O)=O	none
CCOC(=O)c1cnc2c(-c3ccccc3)c(C)nn2c1N	none
COC(=O)Cc1c(C)nc2nc(NCc3cccc([N+](=O)[O-])c3)[nH]n2c1=O	none
COc1ccc(S(=O)(=O)N(CC(=O)NC2CC2)c2ccc(C)cc2)cc1OC	CYP2C19 inhib 99
O=S(=O)(c1ccc(Cl)cc1)N1CCC(n2cnc3cc(C(F)(F)F)ccc32)CC1	none (no result: CYP2C19 inhib, CYP2C9 inhib, CYP2C19 activ, CYP2C9 act)
CN(C)S(=O)(=O)N(CC(=O)Nc1ccccc1F)c1ccccc1	none (no result: CYP2C19 inhib, CYP2C9 inhib, CYP2C19 activ, CYP2C9 act)
O=C(c1cccs1)N1CCCC(c2ccccc2)C1 (stereo unspecified)	CYP2C19 inhib 85, CYP2C9 inhib 53
Cc1c(NC(=O)c2cc3nc(-c4ccc(Br)cc4)cc(C(F)(F)F)n3n2)c(=O)n(-c2ccccc2)n1C	none (no result: CYP2C19 inhib, CYP2C9 inhib, CYP2C19 activ, CYP2C9 act)
CCCSc1nc(N2CCOCC2)c2c(c1C#N)CCCC2	CYP2C19 inhib 59, CYP2C9 inhib 93
Cc1ccc(P(=Nc2ccccc2)(N2CCOCC2)N2CCOCC2)o1	none
CCc1ccc(C(=O)Nc2cc3c(cc2Cl)OCCCO3)cc1	CYP2C9 act 2.2
O=C(NCCSc1ccccc1)c1ccccc1	CYP2C19 inhib 84.3
CCOC(=O)NC1(NC(C)C)Oc2ccccc2O1	none
O=C(NCc1ccncc1)Nc1ccccc1Cl	CYP2C19 inhib 89, CYP2C9 inhib 81 (no result: sEH act, sEH inhibitor)
O=C(CCN1CCN(c2ccccc2F)CC1)Nc1ccc2c(c1)OCO2	CYP2C19 inhib 71, CYP2C9 inhib 88 (no result: sEH act, sEH inhibitor)
CCN(CC)S(=O)(=O)c1ccc2c(c1)c(=O)c(C(=O)NCCOC)cn2C	none
CCOC(=O)c1ccc2ncc(C(=O)OCC)c(NCCCN3CCOCC3)c2c1	CYP2C19 inhib 83, CYP2C9 inhib 88 (no result: sEH act, sEH inhibitor)
COCCOc1ccc(C(F)(F)F)cc1Nc1nc2ccccc2o1	none (no result: sEH act, sEH inhibitor)
c1coc(Cn2c(SCc3nc4ccccc4[nH]3)nnc2-c2cnccn2)c1	CYP2C19 inhib 67.4, CYP2C9 inhib 80.6
CCCCCCSC1=C(C#N)C(=O)NC2(CCCCC2)S1	none (no result: CYP2C19 inhib, CYP2C9 inhib, CYP2C19 activ, CYP2C9 act)
Cc1cccc(-c2cc(C(=O)NCCCn3ccnc3)c3ccccc3n2)c1	CYP2C19 inhib 87, CYP2C9 inhib 100
CCC(=NCc1ccccc1)c1c(C(F)(F)F)[nH]n(-c2nc3ccccc3s2)c1=O	CYP2C19 inhib 68.5, CYP2C9 inhib 93.5
CCc1[nH]nc2c1C(c1cccc(OC(=O)N3CCOCC3)c1)C(C#N)=C(N)O2 (stereo unspecified)	CYP2C19 inhib 70
CC(C1CC1)N(C(=O)c1ccccc1O)c1ccccc1 (stereo unspecified)	CYP2C19 inhib 80.2 (no result: sEH act, sEH inhibitor)
COc1ccc(CCN2CC34C=CC(O3)C(C(=O)NCc3ccccc3)C4C2=O)cc1OC (stereo unspecified)	none
CCOC(=O)c1cn2c3c(c(F)c(F)cc3c1=O)SC(N1CCOCC1)=N2	none (no result: CYP2C19 inhib, CYP2C9 inhib, CYP2C19 activ, CYP2C9 act)
COc1ccc(CCNC(=O)Cc2cc(OCc3ccccc3)c(OC)cc2[N+](=O)[O-])cc1OC	CYP2C9 inhib 54.9
Cc1cc(OCC(=O)c2ccc(F)cc2)ccc1N1C(=O)CCC1=O	none
Cn1nc(-c2ccccc2)c(-c2nc(-c3ccccc3Cl)no2)c1Cl	none
